# Experimental data: PubChem BioAssay (Tox21)
# Records with an inconclusive call do not appear. Values without a mark were called inactive. Calls follow the shape of the dose curve; as a rule, active = well fitted cell-killing curve with a large enough effect in the repeat runs; inconclusive = weak or mixed curves; inactive = flat fitted curve, though single readings scatter.
# Experiment: qHTS RealTime-Glo MT Cell Viability Assay in HepG2 cells - 24 hour (AID 1224867); also: nearly all actives have a fitted effect of over 50% in size
# Details: RealTime-Glo luminescence; series mostly up to 76.8 µM; activity change, negative = cytotoxicity: at the top concentration
# Description: U.S. Tox21 Program National Center for Advancing Translational Sciences [NCATS] NIH Chemical Genomics Center [NCGC] U.S. Environmental Protection Agency [EPA] National Institutes of Environmental Health Sciences [NIEHS] National Toxicology Program [NTP] U.S. Food and Drug Administration [FDA] Tox21 Assay Overview: Measure of cell viability is critical in the cell-base assay. Analysis of cell viability is necessary for the characterization of cell responses to cytotoxic drugs and environmental stress. A RealTime-Glo MT Cell Viability Assay to monitor cell viability in real time of continues cell culture during 40 hours of compound treatment was used to screen Tox21 10K library compounds in HepG2 cells. The RealTime-Glo MT Cell Viability Assay is a nonlytic, homogeneous, bioluminescent method to measure cell viability in real time using a simple, plate-based method. The assay involves adding NanoLuc luciferase and a cell-permeant prosubstrate to cells in culture. Viable cells reduce the proprietary prosubstrate to generate a substrate for NanoLuc luciferase. This substrate diffuses from cells into the surrounding culture medium, where it is rapidly used by the NanoLuc Enzyme to produce a luminescent signal. The signal correlates with the number of viable cells, making the assay well suited for cytotoxicity studies.
# Tox21 Assay Protocol Summary: The mixture of HepG2 cell suspension and reagents were dispensed at 600cells/6 ul/well in 1536-well tissue culture treated black solid bottom plates using a Multidrop dispenser. After the assay plates were incubated at a 37 C/5% CO2 incubator for 5 hours, 23 nL of compounds dissolved in DMSO, positive and negative controls was transferred to the assay plate by a pintool work station. The plates were incubated at 37 C for 40 hours. The luminescence intensity were measured at 0h, 8h, 16h, 24h, 32h and 40h time points using ViewLux plate reader during compound treatment.
# % is scaled to controls: 0 for no effect and ±100 for the full control effect.
row,Structure (SMILES),"activity change, negative = cytotoxicity"
1,CC(C)O,2.04%
2,CCCCCCC,0.875%
3,CCCCC1CCC(=O)O1 (stereo not given),1.07%
4,CCC1(C)NC(=O)NC1=O (stereo not given),3.22%
5,O=C1Nc2ccc([N+](=O)[O-])cc2C1=O,-0.399%
6,O=C(O)[C@@H](O)[C@H](O)[C@H](O)[C@@H](O)C(=O)O,1.24% [at 35.3 µM]
7,CN1CCN(c2c(F)cc3c(=O)c(C(=O)O)cn(CCF)c3c2F)CC1,0.623% [at 35.3 µM]
8,CC(C)(CO)[C@@H](O)C(=O)NCCC(=O)O,1.26%
9,Cc1cc(NS(=O)(=O)c2ccc(N)cc2)nc(C)n1,0.196% [at 35.3 µM]
10,FC(F)(F)C(F)(F)C(F)(F)C(F)(F)C(F)(F)C(F)(F)C(F)(F)C(F)(F)Br,0.284% [at 35.3 µM]
11,C[C@@H]1CN(c2c(F)c(F)c3c(=O)c(C(=O)O)cn(C4CC4)c3c2F)C[C@H](C)N1,0.621% [at 15.8 µM]
12,CC(=O)N(CC(O)CN(C(C)=O)c1c(I)c(C(=O)NCC(O)CO)c(I)c(C(=O)NCC(O)CO)c1I)c1c(I)c(C(=O)NCC(O)CO)c(I)c(C(=O)NCC(O)CO)c1I (stereo not given),0.707% [at 35.3 µM]
13,CO[C@@]1(NC(=O)CSCC#N)C(=O)N2C(C(=O)O)=C(CSc3nnnn3C)CS[C@@H]21,-3.09% [at 35.3 µM]
14,CCOC(=O)c1ccccc1O,-0.203% [at 35.3 µM]
15,CCN(CC)CCOc1ccc(Cc2ccccc2)cc1,-6.85% [at 35.3 µM]
16,CC(C)OC(C)C,-0.096%
17,OCCN(CCO)c1ccccc1,3.1%
18,O=C(Cl)c1cccc([N+](=O)[O-])c1,1.1%
19,CC(C)C1=CC2=CC[C@@H]3[C@](C)(CCC[C@@]3(C)C(=O)O)[C@H]2CC1,0.259%
20,O=c1[nH]c(=O)n([C@H]2C[C@H](O)[C@@H](CO)O2)cc1C(F)(F)F,2.24% [at 35.3 µM]

row,Structure (SMILES),"activity change, negative = cytotoxicity"
1,COC(=O)c1ccc2cc(C(=O)OC)ccc2c1,2.88% [at 15.8 µM]
2,CS(=O)(=O)c1ccc([C@@H](O)[C@@H](CF)NC(=O)C(Cl)Cl)cc1,1.46% [at 35.3 µM]
3,Cc1cccc(C)c1NC(=O)CN1CCCCCC1,2.77% [at 35.3 µM]
4,CC(=O)O[C@H]1CC[C@@]2(C)C(=CC[C@@H]3[C@@H]2CC[C@]2(C)C(C(C)=O)=CC[C@@H]32)C1,-7.02% [at 35.3 µM]
5,CCOC(=O)CS,2.21%
6,NC/C=C/C(=O)O,3.49% [at 35.3 µM]
7,CCCCCCCCCCCCCCCCOP(=O)([O-])OCC[N+](C)(C)C,-3.91% [at 35.3 µM]
8,OCCN1CCN(CCO)CC1,1.58%
9,CCN(CC)CC1CCCCN1CC(=O)N1c2ccccc2C(=O)Nc2cccnc21 (stereo not given),-0.215% [at 35.3 µM]
10,NCCC(O)(P(=O)(O)O)P(=O)(O)O,1.94% [at 35.3 µM]
11,CC1=NN(c2cc(Cl)c(S(=O)(=O)O)cc2Cl)C(=O)C1N=Nc1ccc(S(=O)(=O)O)cc1 (stereo not given),-9.25%
12,CCCC1CCC(=O)O1 (stereo not given),-2.38%
13,O=[N+]([O-])c1nccn1CO[C@@H](CO)[C@H](O)CO,-0.218% [at 35.3 µM]
14,CC(C)C(=O)OCC(C)(C)C(O)C(C)C (stereo not given),1.6%
15,CNCCC(Oc1ccccc1OC)c1ccccc1 (stereo not given),0.411% [at 35.3 µM]
16,CC(=O)Nc1ccc(C)c(Cl)c1,0.25%
17,O=c1oc2c(O)c(O)cc3c(=O)oc4c(O)c(O)cc1c4c23,-9.61% [at 15.8 µM]
18,COc1cc(N)c(Cl)cc1C(=O)NC1CCN(Cc2ccccc2)CC1,-4.17% [at 35.3 µM]
19,CN1CCN(c2c(F)cc3c(=O)c(C(=O)O)cn4c3c2SCC4)CC1,2.1% [at 35.3 µM]
20,CN1CCN(C2=Nc3cc(F)ccc3Cc3ccccc32)CC1,-8.56% [at 35.3 µM]
